Laboratory results from ChEMBL document CHEMBL4513141, “CO-ADD screening of NIH (USA) - Clinical Collection” (2021).
Entries with a potency or affinity are not part of this list.

Assays:
Klebsiella pneumoniae = conditions: Concentration 20 uM; ASSAY_TEST Inhibition of Bacterial Growth; detection method Absorption (OD600); MEDIA CAMHB; plate type 384well; NBS; CORNING #3640; time 18 hr
Candida albicans = conditions: 20 µM
Cryptococcus neoformans = conditions: Concentration 20 uM; ASSAY_TEST Inhibition of Fungal Growth; detection method Resazurin; Absorption (OD600-OD570); plate type 384well; NBS; CORNING #3640

Nc1ccn([C@H]2CC[C@@H](CO)O2)c(=O)n1 [ZALCITABINE]
Inhibition (Klebsiella pneumoniae): 8%
Inhibition (Candida albicans): 0.46%
Inhibition (Cryptococcus neoformans): -0.26%

CCN(Cc1ccncc1)C(=O)C(CO)c1ccccc1 (configuration not stated) [TROPICAMIDE]
Inhibition (Klebsiella pneumoniae): 7.31%
Inhibition (Candida albicans): 0.91%
Inhibition (Cryptococcus neoformans): -7.15%

CCN(CC)CCOC(=O)C1(C2CCCCC2)CCCCC1.Cl [DICYCLOMINE HYDROCHLORIDE]
Inhibition (Klebsiella pneumoniae): 5.74%
Inhibition (Candida albicans): 3.82%
Inhibition (Cryptococcus neoformans): -0.13%

Cc1cnc(C(=O)NCCc2ccc(S(=O)(=O)NC(=O)NC3CCCCC3)cc2)cn1 [GLIPIZIDE]
Inhibition (Klebsiella pneumoniae): 8.44%
Inhibition (Candida albicans): 3.06%
Inhibition (Cryptococcus neoformans): -1.88%

CC(C)[N+](C)(CCOC(=O)C1c2ccccc2Oc2ccccc21)C(C)C.[Br-] [PROPANTHELINE BROMIDE]
Inhibition (Klebsiella pneumoniae): 18.08%
Inhibition (Candida albicans): 2.52%
Inhibition (Cryptococcus neoformans): -1.43%

C[C@]12CC[C@@H]3c4ccc(OS(=O)(=O)[O-])cc4CC[C@H]3[C@@H]1CCC2=O.[Na+] [ESTRONE SODIUM SULFATE]
Inhibition (Klebsiella pneumoniae): 1.74%
Inhibition (Candida albicans): 3.72%
Inhibition (Cryptococcus neoformans): -4.65%

CC#C[C@]1(O)CC[C@H]2[C@@H]3CCC4=CC(=O)CCC4=C3[C@@H](c3ccc(N(C)C)cc3)C[C@@]21C [MIFEPRISTONE]
Inhibition (Klebsiella pneumoniae): 3.7%
Inhibition (Candida albicans): 3.98%
Inhibition (Cryptococcus neoformans): -10.45%

CC(C)(C#N)c1cc(Cn2cncn2)cc(C(C)(C)C#N)c1 [ANASTROZOLE]
Inhibition (Klebsiella pneumoniae): -11.78%
Inhibition (Candida albicans): 1.23%
Inhibition (Cryptococcus neoformans): -3.6%

CC(C)(C(=O)O)c1ccc(C(O)CCCN2CCC(C(O)(c3ccccc3)c3ccccc3)CC2)cc1.Cl (configuration not stated) [FEXOFENADINE HYDROCHLORIDE]
Inhibition (Klebsiella pneumoniae): 13.11%
Inhibition (Candida albicans): 1.18%
Inhibition (Cryptococcus neoformans): -7.41%

CC(COc1ccccc1)NC(C)C(O)c1ccc(O)cc1.Cl (configuration not stated) [ISOXSUPRINE HYDROCHLORIDE]
Inhibition (Klebsiella pneumoniae): 7.34%
Inhibition (Candida albicans): 3.25%
Inhibition (Cryptococcus neoformans): -2.3%

Nc1ccn([C@@H]2O[C@H](CO)[C@@H](O)[C@@H]2O)c(=O)n1 [CYTARABINE]
Inhibition (Klebsiella pneumoniae): 5.64%
Inhibition (Candida albicans): 2.79%
Inhibition (Cryptococcus neoformans): -8.77%

COC(=O)C1=C(C)NC(C)=C(C(=O)OC(C)C)C1c1cccc2nonc12 (configuration not stated) [ISRADIPINE]
Inhibition (Klebsiella pneumoniae): 7.21%
Inhibition (Candida albicans): 4.43%
Inhibition (Cryptococcus neoformans): -5.25%

CCN(CC)CCNC(=O)c1cc(Cl)c(N)cc1OC.Cl
Inhibition (Klebsiella pneumoniae): 10.19%
Inhibition (Candida albicans): 3.69%
Inhibition (Cryptococcus neoformans): -1.39%

CC(=O)Nc1ccc(CC(=O)O)cc1 [ACTARIT]
Inhibition (Klebsiella pneumoniae): 4.76%
Inhibition (Candida albicans): -0.65%
Inhibition (Cryptococcus neoformans): 4.09%
